Assays:
Assay type in all cases: functional
Plasmodium falciparum [1] = assay: GSK_TCMDC: Inhibition of Plasmodium falciparum 3D7 in whole red blood cells, using parasite LDH activity as an index of growth. Test compounds present at 2uM
Plasmodium falciparum [2] = assay: GSK_TCMDC: Inhibition of Plasmodium falciparum Dd2 in whole red blood cells, using parasite LDH activity as an index of growth. Test compounds present at 2uM
HepG2 = assay: GSK_TCMDC: Percent inhibition of human HepG2 cell line. Test compounds present at 10uM.

Structure (SMILES) | Inhibition (Plasmodium falciparum [1]) | Inhibition (Plasmodium falciparum [2]) | Inhibition (HepG2)
Cc1ccc(NC(=O)N2CCN(CCCCCNC(=O)/C=C/c3ccc(Cl)c(Cl)c3)CC2)cc1C | 94% | 0% | 7%
CC1CCCN(S(=O)(=O)c2cc(Br)cc3c2N(C(=O)C2CC2)CC3)C1 (stereo not given) | 83% | 70% | 0%
Nc1c2ccccc2nc2cc(C(F)(F)F)ccc12 | 100% | 49% | 8%
Cl.O=C1CSc2ccc(CNC3CCN(CCc4c(F)cnc5ccc(F)cc45)CC3)nc2N1 | 97% | 16% | 13%
Br.N=c1sc2ccccc2n1CC(O)c1ccc(Cl)c(Cl)c1 (stereo not given) | 99% | 74% | 4%
CC(C)CC(C)NC(=O)C1Cc2c([nH]c3cc(Cl)ccc23)C2(CCN(CCc3ccccc3)CC2)N1 (stereo not given) | 95% | 65% | 15%
COc1ccc(NC(=O)c2ccc(OCCCCCCCOc3ccc(C(=O)Nc4ccc(OC)c(N5CCN(C)CC5)c4)cc3)cc2)cc1N1CCN(C)CC1.O=C(O)C(=O)O | 96% | 91% | 98%
N#Cc1ccc(N2CCN(Cc3ccc(-c4ccc(-c5nc6cc(F)ccc6[nH]5)s4)cc3)CC2)nc1.O=C(O)C(F)(F)F | 100% | 78% | 12%
COc1cc2c(cc1C(F)(F)F)N(C(=O)Nc1cc(Br)cc(-c3cccnc3)c1)CC2 | 96% | 34% | 8%
CC(C)(C)OC(=O)N1CCC(C2CCN(C(=O)OC(C)(C)C)CC2)CC1 | 86% | 28% | 0%
FC(F)(F)c1ccc2[nH]c(-c3ccc(-c4cccc(CN5CCN(CCN6CCOCC6)CC5)c4)cc3)nc2c1.O=C(O)C(F)(F)F | 98% | 77% | 47%
CN(C)Cc1ccc(-c2cc3c(-c4ccc(CN(C)C)cc4)ccnc3[nH]2)cc1.O=C(O)C(F)(F)F | 100% | 96% | 86%
CC(=O)N/N=C/[C@H](CCc1ccccc1)NC(=O)[C@H](CC(C)C)NC(=O)c1cccc(OCCN2CCOCC2)c1 | 94% | 78% | 13%
c1ccc(C23NC(=Nc4nc5ccccc5[nH]4)NC2(c2ccccc2)NC(=Nc2nc4ccccc4[nH]2)N3)cc1 (stereo not given) | 97% | 89% | 2%
CN1CCN(CCCN(Cc2cccc(-c3ccc(CNCCc4ccccc4)cc3)c2)C(=O)c2cccs2)CC1.O=C(O)C(F)(F)F | 100% | 97% | 86%
CS(=O)(=O)CCNCc1cccc(-c2ccc3c(Nc4ccc(Oc5ccccc5)cc4)ccnc3c2)c1 | 100% | 96% | 18%
O=C(O)C(F)(F)F.OCC1CCN(Cc2cccc(-c3ccc(-c4nc5cc(C(F)(F)F)ccc5[nH]4)cc3)c2)CC1 | 100% | 95% | 25%
Cl.O=C(C=Cc1ccc(C(=O)Nc2ccc(C3=NCCN3)cc2)cc1)Nc1ccc(C2=NCCN2)cc1 | 97% | 100% | 0%
Cc1cnc(CN(Cc2ccc(-c3ccc(CNCCc4ccc(S(C)(=O)=O)cc4)cn3)cc2)C(=O)c2nn(-c3ccccc3)nc2C)cn1.O=C(O)C(F)(F)F | 84% | 21% | 11%
COc1ccc(Nc2nccc(-c3ccc4ccnc(NCCCCN)c4c3)n2)cc1 | 95% | 47% | 15%

Structure (SMILES) | Inhibition (Plasmodium falciparum [1]) | Inhibition (Plasmodium falciparum [2]) | Inhibition (HepG2)
CCN(CC)C(=O)c1cccc(C=Cc2ccc(-c3c(C)[nH]c(C)c(Cl)c3=O)cc2)c1 | 96% | 96% | 9%
Cc1nc(-c2cccc(Nc3nccc(NCC(O)c4cccc(C(F)(F)F)c4)n3)c2)cs1 (stereo not given) | 100% | 99% | 14%
CCCc1ccc(-c2csc(NC(=O)c3ccc([N+](=O)[O-])o3)n2)cc1 | 85% | 13% | 72%
CSc1nc2nc(C)c(Cc3cccc(C(F)(F)F)c3)c(C)n2n1 | 98% | 95% | 4%
CCCCNC[C@@H](O)[C@H](Cc1ccccc1)NC(=O)c1cc2c3c(c1)c(CC)cn3CCS(=O)(=O)N2C.O=CO | 99% | 98% | 0%
Cc1cccc2nc(-c3ccc(-c4cccc(CNCC5CCCO5)c4)s3)[nH]c12.O=C(O)C(F)(F)F (stereo not given) | 93% | 11% | 26%
CN1CCN(c2ccc3[nH]c(-c4ccc(Cc5cc(Cl)ccc5OCc5ccccc5)o4)nc3c2)CC1.Cl | 100% | 79% | 27%
N#Cc1cccc(C(=O)N2CCOC(CCN3CCC(c4ccccc4)CC3)(c3ccc(Cl)c(Cl)c3)C2)c1 (stereo not given) | 87% | 49% | 51%
CN(C)C(CNC(=O)c1cc(-c2ccncc2)c(-c2cc3ccccc3[nH]2)o1)c1ccccc1.O=C(O)C(F)(F)F (stereo not given) | 96% | 62% | 3%
NC(=O)c1cccc(CNCc2ccc(-c3cccc(-c4nc5ccccc5[nH]4)c3)cc2)c1.O=C(O)C(F)(F)F | 100% | 94% | 29%
Cc1cc(N)nc2ccc(-c3ccc(CN)cc3)cc12 | 100% | 93% | 4%
CN(C)CCOc1cc(NC(=O)Nc2ccc(Oc3ccccc3)cc2)ccc1I.Cl | 89% | 4% | 13%
Cc1ccc2[nH]c(-c3cc(-c4ccc(CO)cc4)cnc3N)nc2c1.O=C(O)C(F)(F)F | 95% | 6% | 52%
CC(=O)N1N=C(c2[nH]c3ccc(Br)cc3c2C)OC1c1ccccc1 (stereo not given) | 86% | 68% | 8%
O=C(Nc1nc(-c2ccccn2)cs1)c1ccc(S(=O)(=O)N2CCc3ccccc32)cc1 | 89% | 15% | 47%
Cc1ccccc1N1CCN(c2ncc(C(=O)NC3CC3)cc2Cl)CC1.O=C(O)C(F)(F)F | 91% | 96% | 23%
Cc1ccc(-n2nc3ccc(NC(=O)c4ccc([N+](=O)[O-])o4)cc3n2)cc1C | 94% | 95% | 20%
CC(C)(C)C(Cn1ccnc1)NCc1c[nH]nc1-c1ccc(-c2ccccc2)cc1 (stereo not given) | 98% | 69% | 15%
CCCNC[C@@H](O)[C@H](Cc1ccccc1)NC(=O)c1cc(NCC)cc(N2CCCCS2(=O)=O)c1.Cl | 97% | 74% | 0%
CCN(CCCN1CCCCC1)c1cc(C)nc(Nc2cccc(C(F)(F)F)c2)n1.O=C(O)C(F)(F)F | 100% | 88% | 25%

Structure (SMILES) | Inhibition (Plasmodium falciparum [1]) | Inhibition (Plasmodium falciparum [2]) | Inhibition (HepG2)
Cc1ccc(-c2cc(C(=O)Nc3ccc(S(=O)(=O)N4CCCCC4C)cc3)n[nH]2)c(O)c1 (stereo not given) | 100% | 99% | 37%
N#Cc1cccc(NC(=O)Nc2ccc(-c3cccc(-c4nc5cc(F)ccc5[nH]4)c3)cc2)c1 | 100% | 100% | 64%
CC(C)CCNc1nc(NCCCc2ccccc2)c2cc(O)ccc2n1 | 100% | 95% | 14%
COc1cccc(C(=O)NC(NC(=S)Nc2ccc(OC)cc2[N+](=O)[O-])C(Cl)(Cl)Cl)c1 (stereo not given) | 99% | 49% | 9%
O=C(c1cnn(-c2ccccc2)c1C(F)(F)F)N1CCN(c2ccnc3cc(Cl)ccc23)CC1 | 89% | 94% | 34%
O=C(O)C(F)(F)F.O=[N+]([O-])c1cccc(CNCC2CCN(CCc3ccccc3)CC2)c1 | 98% | 11% | 15%
Cc1nn(-c2ccnc3cc(Cl)ccc23)c(C)c1C(=O)NCc1cc(Cl)cc(Cl)c1 | 97% | 53% | 0%
CCN(CCCN1CCCCC1)c1cc(C)nc(Nc2ccc(C)cc2C(F)(F)F)n1.O=C(O)C(F)(F)F | 100% | 35% | 23%
CS(=O)(=O)c1ccc(CNCc2ccc(-c3ccc(-c4nc5cc(C(F)(F)F)ccc5[nH]4)s3)cc2)cc1.O=C(O)C(F)(F)F | 100% | 98% | 49%
O=C(O)C(F)(F)F.O=c1cc(N2CCCNCC2)c(Cl)nn1Cc1ccc(NS(=O)(=O)c2ccc(Oc3ccccc3)cc2)cc1 | 98% | 0% | 0%
Cc1[nH]c(C)c(-c2ccc(CCc3ccc(C(F)(F)F)cc3)nc2)c(=O)c1Cl | 97% | 97% | 24%
OC(CNCCCc1ccccc1)c1cc(OCc2ccccc2)cc(OCc2ccccc2)c1 (stereo not given) | 93% | 85% | 8%
Fc1cccc(CNc2ncc(-c3ccsc3)c(-c3nccs3)n2)c1 | 91% | 85% | 15%
Cc1cc(O)nc(NC(=N)NOCc2ccccc2)n1 | 100% | 1% | 0%
CCCc1ccc(NC(=O)c2ccc(CN3CCCN(CC4CCCCC4)CC3)cc2)cc1.O=C(O)C(F)(F)F | 95% | 41% | 49%
CN(C)Cc1ccc(-c2ccc3c(Nc4ccc(Oc5ccccn5)cc4)ccnc3c2)o1 | 100% | 100% | 18%
Cc1cc(=NN=Cc2ccc(Cl)cc2)c2ccc(F)cc2[nH]1 | 100% | 87% | 6%
Cc1cc2nc(-c3cc(Br)ccc3O)c(-c3cc(Br)ccc3O)nc2cc1C | 96% | 12% | 2%
CNC(=O)c1cc(NCCCNCc2ccc(Cl)c(C(F)(F)F)c2)nc2ccccc12.Cl | 91% | 7% | 25%
CCCCCCOc1ccc(C(=O)NCCCC2CCCN(CCCCCNC(=O)C=Cc3ccc(Cl)c(Cl)c3)C2)cc1 (stereo not given) | 96% | 12% | 20%
